# Data as given in PubChem BioAssay (Tox21).
# Records with an inconclusive call do not appear. Values without a mark were called inactive. Active and inactive are the calls of the source. Calls come from the whole dose curve; as a rule, active = well fitted cell-killing curve with a large enough effect in the repeat runs; inconclusive = weak or mixed curves; inactive = flat fitted curve, though single readings scatter.
# Assay: qHTS assay to identify small molecule antagonists of the TGF-beta/Smad signaling pathway - cell viability counter screen (AID 1346824); note: nearly all actives have a fitted effect of over 50% in size
# Details: SBE-bla HEK293T viability, CellTiter-Glo luminescence; series mostly up to 76.8 µM
# Excerpt: U.S. Tox21 Program National Center for Advancing Translational Sciences [NCATS] NIH Chemical Genomics Center [NCGC] U.S. Environmental Protection Agency [EPA] National Institutes of Environmental Health Sciences [NIEHS] National Toxicology Program [NTP] U.S. Food and Drug Administration [FDA] Tox21 Assay Overview: Transforming growth factor beta (TGF-beta) superfamily consists of a large number of structurally related dimeric proteins that act as hormones or local mediators in regulating a wide range of biological functions. This superfamily includes TGF-betas themselves, the bone morphogenetic proteins (BMPs) and the activins. These ligands induce oligomerization of serine/threonine receptor kinases and phosphorylate the cytoplasmic signaling molecules of Smad protein family. CellSensor SBE-bla HEK 293T cell line (Life Technologies, Carlsbad, CA), responsive to TGF-beta was used to screen Tox21 10K compound library for identification of agonists/antagonists of the Smad signaling pathway. This cell line contains a beta-lactamase reporter gene under control of the Smad binding element (SBE) stably integrated into HEK 293T cells. Also cytotoxicity of the compounds was tested in parallel by measuring the cell viability using CellTiter-Glo assay system in the same wells.
# Tox21 Assay Protocol Summary: SBE-bla HEK 293T cells were dispensed at 4,000/well in 5 uL of assay medium into black wall/clear-bottom 1536-well plates using a Multidrop Combi (ThermoFisher Scientific, Waltham, MA) dispenser. After the assay plates were incubated at 37 C and 5% CO2 for an overnight, 23 nL of compounds dissolved in DMSO, positive controls or DMSO only was transferred to the assay plate by a Pintool station (Kalypsys, San Diego, CA). Compound transfer was followed by the addition of 1 uL of 0.25 ng/mL TGF-beta1 or assay buffer using two separate tips of Flying Reagent Dispenser (FRD, Aurora Discovery, San Diego, CA). The assay plates were incubated at 37 C and 5% CO2 for 5 hr. One uL of LiveBLAzer B/G FRET substrate (Life Technologies) was added using a Flying Reagent Dispenser (FRD, Aurora Discovery, San Diego, CA) and the plates were incubated at room temperature for 2 hr. Fluorescence intensity (405 nm excitation, 460 nm and 530 nm emissions) was measured using an Envision plate reader (PerkinElmer, Shelton, CT). For cytotoxicity read, 4 uL of CellTiter-Glo reagent (Promega Corporation, Madison, WI) was added to each well of the assay plates using FRD. After 30 min incubation at room temperature, the luminescence intensity was measured using ViewLux plate reader (PerkinElmer).
# % is set by controls: 0 for no effect and ±100 for the full control effect.
Compound,outcome,"viability change, negative = cytotoxic"
OCCc1ccncc1,inactive,
CCCOC(C)=O,inactive,
O=C(Cl)c1ccc(F)c(Cl)c1,inactive,
c1ccc(CCNc2nc(-c3ccccc3)cs2)cc1,inactive,
O=C(O)c1c2ccccc2cc2ccccc12,inactive,
FC(F)(Cl)C(F)(Cl)Cl,inactive,
O=C(O)c1ccccc1[N+](=O)[O-],inactive,
CCOc1cc(OCC)c(C(C)=O)cc1OCC,inactive,
CC(C)(C)c1ccc(CCC=O)cc1,inactive,
CC(=O)c1cccnc1,inactive,
CC1(C)CC(O)CC(C)(C)N1[O],inactive,
OCC(O)c1ccccc1 (stereo not given),inactive,
CC(O)CN (stereo not given),inactive,
CC1(C)CC(=O)CC(C)(C)N1,inactive,
Cc1cc(N)n(-c2ccccc2)n1,inactive,
CC(C(=O)O)c1ccc(/C=C2\CCCCC2=O)cc1 (stereo not given),inactive,
O=C(O)c1ccncc1,inactive,
OCCCO,inactive,
c1ccc(-c2ccc(-c3ccccc3)cc2)cc1,,-15.2% [at 15.8 µM]
CCOCCn1c(N2CCCN(C)CC2)nc2ccccc21,inactive,

Compound,outcome,"viability change, negative = cytotoxic"
CCOC(=O)CC(O)(CC(=O)OCC)C(=O)OCC,inactive,
CC(COc1ccccc1)NC(C)C(O)c1ccc(O)cc1 (stereo not given),inactive,
O=C(O)CCc1nc2ccccc2[nH]1,inactive,
CCCCCCCCOCCCN,inactive,
CCCCOC(=O)CC#N,inactive,
CCC(=O)O[C@]1(C(=O)COC)[C@@H](C)C[C@H]2[C@@H]3CCC4=CC(=O)C=C[C@]4(C)C3(F)[C@@H](O)C[C@@]21C (stereo not given in full),inactive,
CCCc1ccc(OC)cc1,inactive,
CC(=O)c1ccc(Cl)c(Cl)c1Cl,inactive,
O=P(c1ccccc1)(c1ccccc1)c1ccccc1,inactive,
CC(C)(C)c1cc(C=O)cc(C(C)(C)C)c1O,inactive,
CC(Cc1ccccc1)(NC(=O)CN)c1ccccc1 (stereo not given),inactive,
CCCC1CCOC(C)S1 (stereo not given),inactive,
CCCC1CCCC(=O)O1 (stereo not given),inactive,
O=C(O)c1ccc(O)c(O)c1,inactive,
CCOc1ccc(NC(C)=O)cc1N,inactive,
CCC1=C(C)CN(C(=O)NCCc2ccc(S(=O)(=O)NC(=O)NC3CCC(C)CC3)cc2)C1=O (stereo not given),inactive,
Cc1c(Cl)cccc1[N+](=O)[O-],inactive,
O=C(O)c1ccccc1-n1cc(C(=O)O)c(=O)c2cc(Nc3c(F)cc(F)cc3Cl)c(Cl)cc21,inactive,
C1=COCCC1,inactive,
O=C(O)c1ccc2cc(O)ccc2c1,inactive,
